This passage reports outcome results from PubChem BioAssay AID588393 (NMMLSC, 2011).

Structures are written as SMILES. The source made the active and inactive calls.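 How the source made its calls: active means valid curve fit, half-maximal dose at most 10 µM, and binding change across doses at least 30%; inactive means the rest.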

For this test, the system named is Rab7 GTPase, wild type (Canis lupus familiaris). Kind of test: Rab7 wildtype GTP binding inhibitors, SAR follow-up, Cdc42 probe extension project, biochemical, dog Rab7, bead multiplex flow cytometry, round 1 (AID 588393). The conditions noted are these: GST-Rab7 beads, Bodipy-FL-GTP binding, EDTA; series mostly up to 100 µM.
In the case of `COc1ccc(C2CC(c3ccccc3)=NN2c2ccc(S(N)(=O)=O)cc2)cc1` (stereo not drawn), the result was inactive. To `O=C(C#Cc1ccccc1)c1cccc([N+](=O)[O-])c1` belongs “inactive”. The result for `NS(=O)(=O)c1ccc(N2N=C(c3ccccc3)CC2c2ccccc2)cc1` (stereo not drawn) reads “inactive”.
